Hits are enriched below; roughly 1.2% of the tested compounds scored in any of these assays.
RXFP1 antagonist: antagonists of human relaxin receptor RXFP1; activity change, negative = inhibition, % at 57.5 µM; hit rate 0.59% among 350,000; HEK293-RXFP1, relaxin-stimulated cAMP HTRF, 30 min; hits give low values; Q9HBX9; AID 1259400;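 active = activity change of -60% or lower, but not beyond a set lower limit; inconclusive = change between -60% and -40%, or beyond the set limit; inactive = change above -40%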; also: % is scaled to controls: 0 for no effect and ±100 for the full control effect
Target sequence (Q9HBX9 whole entry, looked up): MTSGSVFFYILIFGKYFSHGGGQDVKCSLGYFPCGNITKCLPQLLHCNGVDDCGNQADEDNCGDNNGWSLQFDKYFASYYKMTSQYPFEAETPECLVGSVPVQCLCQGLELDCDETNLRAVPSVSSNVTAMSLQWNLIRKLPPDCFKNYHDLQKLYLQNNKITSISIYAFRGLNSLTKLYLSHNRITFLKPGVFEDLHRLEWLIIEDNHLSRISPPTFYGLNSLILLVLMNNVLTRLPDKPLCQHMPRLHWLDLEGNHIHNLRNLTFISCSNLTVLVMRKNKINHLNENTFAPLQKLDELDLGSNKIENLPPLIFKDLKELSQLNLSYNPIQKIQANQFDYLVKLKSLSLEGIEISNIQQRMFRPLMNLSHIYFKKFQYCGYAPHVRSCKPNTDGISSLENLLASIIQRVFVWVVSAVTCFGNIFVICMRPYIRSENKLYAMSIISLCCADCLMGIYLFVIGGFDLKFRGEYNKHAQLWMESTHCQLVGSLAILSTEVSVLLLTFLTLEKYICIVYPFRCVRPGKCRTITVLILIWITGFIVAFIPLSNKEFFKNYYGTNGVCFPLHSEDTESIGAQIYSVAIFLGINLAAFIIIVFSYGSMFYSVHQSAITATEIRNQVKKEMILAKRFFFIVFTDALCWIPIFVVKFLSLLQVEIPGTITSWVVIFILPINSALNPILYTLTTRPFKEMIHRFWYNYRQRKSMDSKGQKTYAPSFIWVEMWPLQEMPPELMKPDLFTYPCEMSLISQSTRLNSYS
RXFP1 agonist: agonists of human relaxin receptor RXFP1; HEK293T-RXFP1 cAMP TR-FRET, 30 min; response scale: percent of porcine relaxin response, buffer zero; Potency, µM (top dose mostly 57.5 µM), for inactives: at the top dose activation, most hits filed as activators; hit rate 0.3% among 370,000; AID 2676; active = well fitted activation curve with a large enough effect; inconclusive = small, poorly fitted or top-dose-only effect; also: potency is read from the fitted curve at half-maximal effect; % is scaled to controls: 0 for no effect and ±100 for the full control effect; nearly all actives have a fitted effect of over 60% in size
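Agonist response is measured as cAMP accumulation in an RXFP1-transfected HEK293T line under PDE4 inhibition. Values are scaled between buffer-only and 29 nM porcine relaxin, and EC50s come from standard Hill equation fits.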
gsp ag: activates gsp, the McCune-Albright syndrome mutation. gsp mutant cells, cAMP HTRF, 30 min. Potency, µM (series often up to 76.9 µM), for inactives: at the top dose activation (cAMP increase), usual class: activators. hit rate 0.13% among 340,000; active = well fitted activation curve with a large enough effect; inconclusive = small, poorly fitted or top-dose-only effect, or another doubt; inactive = no such curve, though single readings can be large or run the other way; cell line not stated here;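 also: phosphodiesterase inhibitor Ro 20-1724 added with compounds to block cAMP breakdown; potency is read from the fitted curve at half-maximal effect; nearly all actives have a fitted effect of over 60% in size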
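Cells stably selected in G418 were plated at 2000/well, grown 16-24 hr, then given compounds in DMSO with the PDE inhibitor […] (300 uM solution added) for 30 min at 37C; cAMP was read by HTRF.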
gsp antag: antagonizes gsp, the McCune-Albright syndrome mutation; gsp-mutant cells, cAMP HTRF, 30 min; Potency, µM (top dose mostly 76.9 µM), for the others: top-dose activity change, negative = inhibition, most hits filed as inhibitors; hit rate 0.4% among 340,000; AID 624288; calls by dose curve; cell line not stated here;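 also: intracellular cAMP measured with PDE inhibitor Ro 20-1724 present during compound exposure; potency is read from the fitted curve at half-maximal effect; % is scaled to controls: 0 for no effect and ±100 for the full control effect; nearly all actives have a fitted effect of over 65% in size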
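G418-selected cells were plated in DMEM/10% FBS for 16-24 h at 37C, then treated with compounds plus the PDE inhibitor […] (300 uM solution added) for 30 min at 37C. Intracellular cAMP was measured by HTRF after 30 min lysis at room temperature.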
Akt phos inh: inhibitors of Akt phosphorylation; Neuro2A IGF-stimulated pAkt S473 HTRF, 20 min; hits give low values; activity change, % for hits at 50 µM; hit rate 0.32% among 360,000; AID 651550; in the data active = activity change below about -80%; inconclusive = mostly about -51% to -80%; also: % is scaled to controls: 0 for no effect and ±100 for the full control effect
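Neuro2A cells in DMEM with 0.5% FBS, overnight at 37 deg C, given compound at single 50 µM final, then IGF (6 nM final) for 20 min at 37 deg C. Lysed; phospho-Akt Ser473 by HTRF after 24 h, 665/615 ratio.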
* = called active by the depositor; i = inactive; ? = inconclusive; / = not tested or not shown; [ ] = dose if it differs, or a comment.

SMILES	RXFP1 antagonist	RXFP1 agonist	gsp ag	gsp antag	Akt phos inh
Cc1ccc(S(=O)(=O)c2ccc([N+](=O)[O-])o2)cc1	-60.3*	/	-13.2%	-5.2%	i
CCOC(=O)c1sc2nc(C)nc(SCC(=O)N(C)C3CCS(=O)(=O)C3)c2c1C (configuration not stated)	-0.2	11.8%	15.8µM*	8.3%	i
COc1ccc(CCn2c(=N)c(C(=O)NCC3CCCO3)cc3c(=O)n4cccc(C)c4nc32)cc1 (configuration not stated)	-0.9	17.8µM*	?	5.1%	i
CCn1c(=NC(=O)CS(=O)(=O)c2ccc(C)cc2)sc2cccc(OC)c21	-18.8	2.8%	4.5%	35.5µM*	i
Cc1cccc(NC(=O)CCCN2C(=O)c3ccccc3C2=O)n1	5.8	0.5%	8.5%	9.9%	-111.4%*
CCOc1ccccc1NC(=O)c1nc(S(=O)(=O)Cc2cccc(C)c2)ncc1Cl	-4.3	-0.1%	?	-24.4%	i
O=c1cc(C(F)(F)F)nc(SC/C=C/c2ccccc2)[nH]1	-77.5*	1.3%	-11.0%	?	i
CC(=O)NNC(=S)NC(=O)C(c1ccccc1)c1ccccc1	-12.9	-1.7%	-18.0%	1.7%	i
O=S(=O)(/C=C/c1ccccc1)NC1CCCCCC1	-12.0	1.8%	-11.0%[15.4 µM]	-13.3%	i
COc1ccc(NC(=O)Cc2ccc(Cl)c(Cl)c2)cn1	3.0	0.8%	5.9%	1.6%	i
OC[C@H]1O[C@@H](n2cnc3c(=S)nc[nH]c32)[C@H](O)[C@@H]1O	8.4	/	/	/	/
Cc1ccc(CN2C(=O)C(O)(CC(=O)c3ccc(C)cc3)c3ccccc32)cc1 (configuration not stated)	-7.9	0.8%	/	/	/
Nc1c(C(=O)Nc2ccccc2)nnn1Cc1ccc(F)cc1Cl	-14.8	0.5%	/	/	/
CCNc1nc(N)nc(Oc2ccc(C(=O)OC)cc2)n1	3.7	1.7%	-2.7%	-10.0%	-95.0%*
Cc1ccc(S(=O)(=O)N2CCOCC2)cc1NC(=O)COC(=O)CNC(=O)c1ccccc1	/	0.2%	5.7%	16.8%	i
O=C(Nc1cccc(-c2nc3ccccc3s2)c1)c1cccs1	-2.4	-0.2%	1.0%[15.4 µM]	22.4µM*	i
CC(C)c1c(C(=O)N/N=C/c2ccc(OCc3ccccc3)cc2)nnn1-c1nonc1N	-18.0	-3.5%	?	-12.8%	i
COc1ccc(-c2nnc(NC(=O)c3ccc(S(=O)(=O)N4COCC4(C)C)cc3)o2)cc1	-0.5	0.9%	9.8%	-34.7%	i
COc1cc(C(=O)Nc2sc3c(c2C#N)CCN(C(C)=O)C3)cc(OC)c1OC	/	17.3%	10µM*	-0.4%	i
CC(CN1CCOCC1)C(Cc1ccccc1)(Cc1ccccc1)C(=O)N1CCCC1 (configuration not stated)	7.7	/	/	/	/
CCN(C(=O)c1cc2c(=O)n3ccccc3nc2s1)C1CCCCC1	-2.2	27.6%	-2.1%[15.4 µM]	/	i
Cc1cc(NC(=O)CSc2nc3ccccc3n2CCC#N)no1	-5.3	0.1%	-5.7%[15.4 µM]	10µM*	i
O=C(NNC(=S)Nc1ccccc1)c1cc(-c2cccnc2)nc2ccccc12	-60.7*	2.2%	1.0%[15.4 µM]	-17.5%	i
Cc1cc(C)n2c(SCC(=O)N(C)C3CCCCC3)nnc2n1	-0.8	12.7%	-30.9%	2.3%	i
Cc1cc(=O)c2c(O)c3c(O)cc(=O)c4c3c3c(cc(O)c1c23)C(C)(C)C=4O	-9.6	/	/	/	/
SMILES	RXFP1 antagonist	RXFP1 agonist	gsp ag	gsp antag	Akt phos inh
CCCCn1c(N2CCC(Cc3ccccc3)CC2)nc2c1c(=O)[nH]c(=O)n2C	-90.2*	0.9%	14.9%	8.9%	i
CCOc1cc(-c2nnc(SCC(=O)NCc3ccccc3)nc2-c2ccc(OC)c(OCC)c2)ccc1OC	5.0	-1.1%	/	/	/
O=C1C=C(O)c2cccc3cccc1c23	21.5	17.8µM*	?	-0.8%	i
CC(C)(C)OC(=O)CNC(=O)c1[nH]cnc1C(=O)NCCCCCN	/	0.8%	-190.3%	13.6%	i
CCC(=O)OCCNc1cc(Sc2nc3ccccc3s2)c2nonc2c1[N+](=O)[O-]	-19.2	6.8%	24.7%	7.0%	i
COc1cc(NC(=O)CN2C(=O)C(c3ccc(C)cc3)=NC23CCCCC3)cc(OC)c1	-14.5	-0.2%	/	/	/
CCOc1cc(C)c(Cl)cc1S(=O)(=O)N1CCCC1	4.1	1.6%	-30.8%	-1.4%	-118.6%*
COc1ccc(CN2C(=O)c3cccnc3C2=O)cc1S(=O)(=O)NCc1ccc(C)o1	20.9	15.8µM*	?	7.2%	/
CC(C)OP(=O)(CP(=O)(OC(C)C)OC(C)C)OC(C)C	-12.7	/	/	/	/
COc1ccc(-c2nc3ccc(C)cn3c2NCc2ccccc2)cc1SC1CCCCC1	/	15.7%	/	35.5µM*	i
Cc1c(C(=O)Nc2ccc(Cl)cc2)c2ccccn2c1C(=O)c1ccc(F)cc1	13.3	3.8%	-16.8%	2.3%	-110.3%*
CC(=O)Nc1cccc(NC(=O)Cc2csc(COc3cccc(C)c3)n2)c1	-5.3	-0.3%	/	/	/
COC(=O)[C@H](Cc1ccccc1)NC(=O)NCc1cccs1	11.1	3.1%	30.6%	-1.5%	-93.7%*
Nc1nonc1-n1nnc(C(=O)N/N=C/c2ccc(F)cc2)c1-c1ccc2c(c1)OCO2	-23.6	0.8%	30.7%	-0.4%	i
Nc1nc(Nc2ccccc2F)sc1C(=O)c1ccc(Cl)cc1	-32.0	4.5%	/	/	/
COc1cc(-c2cc(OC)c3c(C)oc(C)c3c(=O)c2)ccc1OC(=O)c1ccccc1F	-68.4*	1.3%	/	/	/
CC(C)c1ccc(-c2c(C#N)c(N)nc(SCC(=O)N3CCCCC3)c2C#N)cc1	9.4	22.4µM*	?	37.8%	i
CCCCNC(=O)c1ccc2c(=O)n(CCCOCC)c(=S)[nH]c2c1	-6.7	11.3%	-36.7%	11.3%	/
Cc1c(-c2nnc(SCC(=O)Nc3ccc(Cl)cc3)o2)nnn1-c1ccc(F)cc1	/	-0.6%	/	/	/
CC(C)Cc1cc(C(=O)Nc2sc3c(c2C#N)CCC3)no1	-66.0*	1.7%	?	-17.1%	i
Cc1ccccc1NC(=S)c1ccc2ccccc2n1	-0.4	-4.8%	-8.0%	5.0%	i
CCOC(=O)c1ccc(N/C=C/C(=O)C(C)(C)C)cc1	-9.8	2.5%	-6.2%	-16.8%	i
CCOc1cc(/C=N/NC(=O)c2ccncc2)ccc1OC(=O)c1ccccc1	-25.0	-0.7%	0.1%	-12.3%	i
Cc1[nH][nH]c(=O)c1C(c1ccc(Cl)cc1)c1c(C)[nH][nH]c1=O	-79.9*	-2.3%	-31.2%	7.8%	i
CCc1cccc(CC)c1NC(=O)C(Cc1ccccc1)NS(=O)(=O)c1cccc2nsnc12 (configuration not stated)	-14.2	-0.3%	/	/	/
SMILES	RXFP1 antagonist	RXFP1 agonist	gsp ag	gsp antag	Akt phos inh
O=C1c2cccnc2C(=O)N1Cc1ccc(F)cc1S(=O)(=O)NCc1ccco1	15.8	25.1µM*	?	4.1%	/
COc1ccc(C(=O)NCC(=O)N=Nc2c(O)n(C)c3ccccc23)cc1OC	-4.9	2.1%	-4.7%	-2.1%	i
O=C(O)CCC(=O)Nc1nnc(C(F)(F)F)s1	-1.7	7.4%	-9.6%	1.7%	i
O=C(NCc1ccccc1)c1nc(S(=O)(=O)Cc2ccc(F)cc2)ncc1Cl	-116.1*	-0.2%	/	/	/
Cc1cc(C)nc(N(C#N)CCOc2ccccc2)n1	11.1	1.2%	7.6%	2.1%	i
CCCn1c(CCC(=O)Nc2cc(OC)cc(OC)c2)nc2cccnc21	-7.7	-0.9%	/	/	/
